Screens as filed in PubChem.
Anthrax LF prot: inhibitors of Bacillus anthracis lethal factor protease; P15917; multiplex microsphere protease cleavage assay, LF; inhibition, % at 10 µM; 360,000 compounds, 0.12% hits; further: plate controls were buffer without enzyme for full effect and enzyme alone for no effect
Target sequence (P15917 whole entry, looked up): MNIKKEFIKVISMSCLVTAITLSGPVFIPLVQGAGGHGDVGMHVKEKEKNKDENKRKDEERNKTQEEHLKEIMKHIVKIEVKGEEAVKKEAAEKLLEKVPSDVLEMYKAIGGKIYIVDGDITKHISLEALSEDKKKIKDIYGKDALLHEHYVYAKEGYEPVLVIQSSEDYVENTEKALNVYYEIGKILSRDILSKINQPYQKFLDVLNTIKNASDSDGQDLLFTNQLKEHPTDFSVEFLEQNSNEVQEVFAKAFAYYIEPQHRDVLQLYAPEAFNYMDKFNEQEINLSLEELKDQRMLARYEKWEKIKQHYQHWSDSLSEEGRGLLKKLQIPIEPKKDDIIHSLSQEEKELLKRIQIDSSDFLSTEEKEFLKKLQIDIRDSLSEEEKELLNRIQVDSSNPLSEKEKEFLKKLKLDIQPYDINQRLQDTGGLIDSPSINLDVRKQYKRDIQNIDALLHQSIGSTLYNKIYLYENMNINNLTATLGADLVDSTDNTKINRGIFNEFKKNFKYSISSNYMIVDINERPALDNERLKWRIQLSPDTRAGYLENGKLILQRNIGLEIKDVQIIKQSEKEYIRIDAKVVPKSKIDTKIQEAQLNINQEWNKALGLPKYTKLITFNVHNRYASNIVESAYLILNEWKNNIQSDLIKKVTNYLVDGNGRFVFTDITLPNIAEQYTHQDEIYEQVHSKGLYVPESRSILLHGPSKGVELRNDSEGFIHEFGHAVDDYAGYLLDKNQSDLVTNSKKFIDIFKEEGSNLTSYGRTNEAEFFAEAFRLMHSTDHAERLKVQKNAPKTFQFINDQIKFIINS
BoNT-F LC inh: BoNT F light chain protease inhibition; inhibition, % at 10 µM; Multiplex microsphere protease cleavage assay, flow cytometry; 360,000 compounds, 0.22% hits; in the data active means inhibition above about 35%, passing the limit was not always enough; inconclusive means no clear call, values can overlap the other calls; further: plate controls were buffer without enzyme for full effect and enzyme alone for no effect
BoNT-A LC inh2: BoNT A light chain protease inhibition. multiplex microsphere protease substrate cleavage, flow cytometry. inhibition, % at 10 µM. 360,000 compounds, 0.17% hits. AID 588499; further: plate controls were buffer without enzyme for full effect and enzyme alone for no effect
SARS 3CLpro inh: SARS-CoV 3CLpro protease inhibition | P0C6X7 | recombinant SARS-CoV 3CLpro, quenched FRET peptide cleavage | inhibition, % at 6 µM | 290,000 compounds, 0.14% hits | AID 1706; in the data active means inhibition above about 12%
Bead autofluor: flagged as autofluorescent in microsphere protease counterscreen; compound autofluorescence counterscreen, microsphere flow cytometry; stronger effect = higher value; fluorescence intensity (no concentration beside the values); 360,000 compounds, 3.1% hits; AID 624483; in the data active means fluorescence intensity above about 16000; inconclusive means no clear call, values can overlap the other calls
BJeLR viability: BJeLR cell viability loss; BJeLR (HRASV12) viability, CellTiter-Glo ATP luminescence, 48 h; AID 1554; 300,000 compounds, 0.17% hits; inhibition, % (test concentration not listed); in the data active means inhibition above about 50%; inconclusive means no clear call, values can overlap the other calls
* = called active by the depositor. Most compounds without a hit are left out; they make up all but 3.6% or so of the library. Unless noted, no stated cut-off is given here; in the data, active means inhibition above about 30%; inconclusive means no clear call, values can overlap the other calls; inactive means below that.

For COc1ccc2c(c1)[nH]c1c(=O)n(CC3CCCO3)cnc12 (configuration not stated) the results were Anthrax LF prot -2, BoNT-F LC inh -2, BoNT-A LC inh2 -2, SARS 3CLpro inh 2, Bead autofluor 17272* and BJeLR viability -13.
Screening Fc1ccc(COc2ccc(C(=S)N3CCCC3)cc2)cc1 returned Anthrax LF prot -1, BoNT-F LC inh inconclusive, BoNT-A LC inh2 1, SARS 3CLpro inh 4, Bead autofluor 4188 and BJeLR viability -15.
Screening COc1ccc(CNc2oc(COc3ccccc3)nc2C#N)cc1 returned Anthrax LF prot -10, BoNT-F LC inh 3, BoNT-A LC inh2 1, SARS 3CLpro inh -1, Bead autofluor 9489 and BJeLR viability -5.
`COc1ccccc1COCC(O)CNCC1(N2CCCCC2)CCCCC1` (configuration not stated) gave Anthrax LF prot -5, BoNT-F LC inh 1, BoNT-A LC inh2 0, SARS 3CLpro inh -2, Bead autofluor 22309* and BJeLR viability -19.
Screening COc1ccc(NC(=O)N2CCn3c2nc2ccccc23)cc1 returned Anthrax LF prot -1, BoNT-F LC inh 0, BoNT-A LC inh2 1, SARS 3CLpro inh 4, Bead autofluor 19709* and BJeLR viability -3.
`CSc1ccc(/C=C/C(=O)NC(=O)c2ccccc2O)cc1` gave Anthrax LF prot -4, BoNT-F LC inh 4, BoNT-A LC inh2 -1, SARS 3CLpro inh 0, Bead autofluor 3215 and BJeLR viability 8.
`CCOC(=O)c1cc2cc3ccccc3cc2[nH]1` gave Anthrax LF prot 2, BoNT-F LC inh 3, BoNT-A LC inh2 4, SARS 3CLpro inh 6 and Bead autofluor 8411.
S=C(NC1CCCCC1)N1CCN(c2ncccn2)CC1 was read as Anthrax LF prot -7, BoNT-F LC inh 1, BoNT-A LC inh2 0, SARS 3CLpro inh 1 and Bead autofluor 3312.
`COc1ccc(OC)c(S(=O)(=O)CC(O)COc2ccccc2Cl)c1` (configuration not stated) gave Anthrax LF prot -2, BoNT-F LC inh -5, BoNT-A LC inh2 3, SARS 3CLpro inh 8, Bead autofluor 4911 and BJeLR viability 12.
Screening O=C(/C=C/c1cccs1)Nc1nc(-c2ccccc2)cs1 returned Anthrax LF prot -4, BoNT-F LC inh 2, BoNT-A LC inh2 1, SARS 3CLpro inh 8, Bead autofluor 22955* and BJeLR viability -1.
`Nn1c(SCC(=O)Nc2ccc3c(c2)OCO3)nnc1-c1cccc(Cl)c1` gave Anthrax LF prot -3, BoNT-F LC inh 4, BoNT-A LC inh2 0, SARS 3CLpro inh 4 and Bead autofluor 9039.
For Cc1cc2c(cc1C)[n+](C)cn2CC(O)COCc1ccccc1 (configuration not stated) the results were Anthrax LF prot -3, BoNT-F LC inh 4, BoNT-A LC inh2 3, SARS 3CLpro inh 4, Bead autofluor 22173* and BJeLR viability 6.
`Cc1ccc(NC(=O)c2cc(-n3cnnc3)ccc2Cl)cc1` gave Anthrax LF prot -1, BoNT-F LC inh -2, BoNT-A LC inh2 -1, SARS 3CLpro inh -6, Bead autofluor 16625* and BJeLR viability -5.
For O=C(NCCN1CCOCC1)c1cc2sccc2n1Cc1ccc(Cl)cc1 the results were Anthrax LF prot -3, BoNT-F LC inh -1, BoNT-A LC inh2 0, SARS 3CLpro inh 6, Bead autofluor 16131* and BJeLR viability 2.
Cc1ccc(C)c(/C=C2\N=C(c3ccccc3F)OC2=O)c1 was read as Anthrax LF prot 6, BoNT-F LC inh -12, BoNT-A LC inh2 0, SARS 3CLpro inh 4, Bead autofluor 3685 and BJeLR viability -31.
O=c1oc2ccccc2n1CCn1c2ccccc2c2nc3ccccc3nc21 was read as Anthrax LF prot 3, BoNT-F LC inh -3, BoNT-A LC inh2 3, SARS 3CLpro inh -2, Bead autofluor 3091 and BJeLR viability -7.
`COc1ccc(C(=O)N2CCCC2)cc1S(=O)(=O)N1CCOCC1` gave Anthrax LF prot 2, BoNT-F LC inh -2, BoNT-A LC inh2 0, SARS 3CLpro inh 0, Bead autofluor 20709* and BJeLR viability -3.
Screening O=C(Cc1ccc(-n2c(=O)[nH]c3ccccc3c2=O)cc1)N1CCN(c2ccccc2)CC1 returned Anthrax LF prot 0, BoNT-F LC inh -7, BoNT-A LC inh2 1, SARS 3CLpro inh 8, Bead autofluor 7958 and BJeLR viability -5.
Screening Cn1nnnc1N=N/C(=N/Nc1ccccc1)c1ccccc1 returned Anthrax LF prot -11, BoNT-F LC inh -22, BoNT-A LC inh2 -4, SARS 3CLpro inh 2, Bead autofluor 2856 and BJeLR viability 66*.
O=S(=O)(c1cccc2cccnc12)N1CCOCC1 was read as Anthrax LF prot 2, BoNT-F LC inh -1, BoNT-A LC inh2 0, SARS 3CLpro inh -2, Bead autofluor 23370* and BJeLR viability -3.
Screening CCOC(=O)c1c(N)sc2c(O)c(Br)ccc12 returned Anthrax LF prot -2, BoNT-F LC inh -2, BoNT-A LC inh2 0, SARS 3CLpro inh 8, Bead autofluor 20732* and BJeLR viability -12.
`O=C(CSc1cccc2cccc(Cl)c12)NCc1cccs1` gave Anthrax LF prot 1, BoNT-F LC inh 1, BoNT-A LC inh2 1, SARS 3CLpro inh 2, Bead autofluor 2637 and BJeLR viability 2.
`Cn1c(/C=C(\C#N)C(N)=S)ccc1-c1ccc(Br)cc1` gave Anthrax LF prot 32*, BoNT-F LC inh 5, BoNT-A LC inh2 33*, SARS 3CLpro inh -6 and Bead autofluor 4648.
Screening O=C(NCC1CCCO1)c1ccc(Cl)c(NS(=O)(=O)c2ccc(F)cc2)c1 (configuration not stated) returned Anthrax LF prot -2, BoNT-F LC inh -2, BoNT-A LC inh2 0 and Bead autofluor 3400.
`COc1ccc(-n2c3c(cc(C(=O)NCC(=O)c4ccccc4)c2=O)C(=O)CC(C)(C)C3)cc1` gave Anthrax LF prot -4, BoNT-F LC inh 4, BoNT-A LC inh2 1, SARS 3CLpro inh 7, Bead autofluor 4302 and BJeLR viability -5.
For O=C(CSc1cc(Cl)ccc1Cl)NCC1CCCO1 (configuration not stated) the results were Anthrax LF prot -1, BoNT-F LC inh 0, BoNT-A LC inh2 1, SARS 3CLpro inh -1, Bead autofluor 22708* and BJeLR viability 2.
Screening CCOC(=O)c1c(C)[nH]c(C(=O)OCC(=O)NC(C)(C)C)c1C returned Anthrax LF prot -3, BoNT-F LC inh -5, BoNT-A LC inh2 0, SARS 3CLpro inh 3, Bead autofluor 4563 and BJeLR viability 7.
COc1ccc(CN2CCn3ncc(C(=O)Nc4cc(C)cc(C)c4)c3C2=O)cc1 was read as Anthrax LF prot 1, BoNT-F LC inh 4, BoNT-A LC inh2 0, SARS 3CLpro inh 1, Bead autofluor 2147 and BJeLR viability 12.
Screening COc1cccc(-c2cc(C(=O)Nc3c(C)nn(Cc4ccccc4C)c3C)no2)c1 returned Anthrax LF prot 0, BoNT-F LC inh 4, BoNT-A LC inh2 4, SARS 3CLpro inh -2, Bead autofluor 19715* and BJeLR viability -2.
